Active and inactive are the calls of the source. How the source made its calls: active means hit-call score of the fitted dose curve at least 0.9, where 1 is the maximum; inactive means score below 0.9.
Read-out: ATP-citrate lyase (ACLY), ACLY (gene 47)
Assay: LTEA_HepaRG_ACLY: Life Technologies and Expression Analysis (LTEA) Assay for ATP-citrate lyase (ACLY) using HepaRG (AID 2283466)
Conditions: mRNA level, 48 h; actives raise or lower the signal
Protocol: LTEA_HepaRG is a cell based, multiplexed-readout assay that uses HepaRG, a human liver cell line, with measurements taken at 48 hours after chemical dosing on a 96-well plate.LTEA_HepaRG_ACLY is one of 102 assay component(s) measured in the LTEA HepaRG cell culture assay. It is a marker of Steatosis.Data from the assay component LTEA_HepaRG_ACLY was analyzed into 1 endpoint. This assay endpoint, LTEA_HepaRG_ACLY, was analyzed with bidirectional fitting relative to DMSO as the negative control and baseline of activity. Using a type of inducible reporter, measures of mRNA induction for gain or loss-of-signal activity can be used to understand regulation of transcription factor activity. To generalize the intended target to other relatable targets, this assay endpoint is annotated to the lyase intended target family, where the subfamily is steatosis.
A total of 1060 chemcials from the ToxCast library were tested in eight-point concentration-response experiments. Cell culture and cytotoxicity assays were conducted at Thermo Fisher Scientific's Custom Services facility (Madison, WI). A single lot of human HepaRG cells (Thermo Fisher Scientific, Frederick, MD) was used for the cell culture experiments. 96-well format collagen type I coated plates of human HepaRG cells were prepared using established methods. Briefly, cryopreserved HepaRG cells were thawed, plated at a density of approximately 100,000 cells/well in HepaRG Thaw, Plate, and General Purpose media (HPRG770, Thermo Fisher Scientific), and incubated for 48 hours. 0.5% DMSO was selected as vehicle control to balance the requisite need of DMSO in HepaRG cultures to maintain differentiation (for example, baseline metabolism, proportions of hepatocytes vs. cholangiocytes), while enabling further hepatic receptor pathway activation (for example, PXR and CAR) in response to chemical exposure. 48 hours after plating, the culture medium was replaced with HepaRG Serum-Free Incudtion Media. Cells were exposed to each test chemical in duplicate and maintained in CO2 incubators for another 48 hours. Chemical plates were thawed to room temperature and 200x concentrations of treatment groups were prepared. 8-point conentration-reponse curves were made with the highest exposure at 100 uM, followed by half-log dilutions, all in 0.5% DMSO. Each test plate contained variouse controls, induction positive controls (1mM phenobarbital), cytotoxicity positive controls ([…] aflatoxin B1), vehicle controls (0.5% DMSO), and total lysis controls (0.5% DMSO). Cell morphology images were taken using an Essen IncuCyte FLR automated microscope, with six 96-well plates imaged in about 24 minutes. Images were captured and exported and JPEG files. Spent culture media was transfered to black-well plates for the LDH assay, and remaining media was sorted at -80 C for later use. Cells were treated with RLT buffer and frozen until shipped for gene expression analysis. Total RNA was isolated from the cell suspension in 75 uL of Buffer RLT (Qiagen, Germantown, MD 20874) by Quintiles/Expression Analysis (Durham, NC) using a custom isolation procedure. Total RNA from each plate well was transferred to a preamplification plate. Fluidigm's 96.96 Dynamic ArrayTM (Fluidigm, Amsterdam, the Netherlands) technology was used for gene expression analyses by quantitative reverse transcription polymerase chain reaction (qRT-PCR, performed by Quintiles/Expression Analysis, Durham, NC)89. Standard TaqManTM Assays (Applied Biosystems/ThermoFisher Scientific, Foster City, CA) were used to assess the expression of 93 genes selected based on their selectivity and sensitivity to important hepatic receptors known to be modulated by environmental chemicals; importance in human hepatocyte functionality; and hepatotoxicity. […]

| SMILES | outcome | AC50 |
| --- | --- | --- |
| C1CCC(SSC2CCCCC2)CC1 | inactive |  |
| COc1ccc(C)cc1N | inactive |  |
| Cc1ccc2ncccc2c1 | inactive |  |
| CCCCCCCCCCCCCCCCCC(=O)O | inactive |  |
| CNCc1cc(F)ccc1Oc1ccc(Cl)c(Cl)c1 | inactive |  |
| C[C@]12C=CC(=O)C=C1CC[C@@H]1[C@@H]2C(=O)C[C@@]2(C)[C@H]1CC[C@]2(O)C(=O)CO | inactive |  |
| CCCCCCCCCCCCCO | inactive |  |
| CCCCCC(=O)O | inactive |  |
| CCCCCCCCCCCCCCCC | inactive |  |
| O=C(N[C@@H](Cc1ccccc1)[C@@H](O)C(=O)N1C[C@@H](O)[C@@H](O)C1)c1cc2cc(Cl)ccc2[nH]1 |  | 50 µM (active) |
| Cc1nc(C)nc(N2C[C@@H](C)N(c3ccnc([C@@H](C)O)n3)[C@@H](C)C2)n1 | inactive |  |
| Cc1cc(NC(=O)C(=O)O)cc(C)c1Oc1ccc(O)c2c1CCC2 | inactive |  |
| CCCCCCCCCCO | inactive |  |
| Oc1ccc2c(c1)OC[C@@H](N1CCC(O)(c3ccc(F)cc3)CC1)[C@H]2O | inactive |  |
| CC=Cc1ccc(O)c(OC)c1 | inactive |  |
| CCOc1ccc2c(c1)C(C)=CC(C)(C)N2 | inactive |  |
| Cc1ccc(C)c(O)c1C | inactive |  |
| Cc1ccccc1Cl | inactive |  |
| CCOC(=O)C(C)(C)Oc1ccc(Cl)cc1 | inactive |  |
| Cc1ccc(N(C)C)cc1 | inactive |  |

| SMILES | outcome | AC50 |
| --- | --- | --- |
| CCOC(=O)CCC(=O)OCC | inactive |  |
| CC(=O)OCCOCCOCCOC(C)=O | inactive |  |
| C=CCc1ccc(O)c(OC)c1 | inactive |  |
| NCCO | inactive |  |
| COc1cc(-c2nc(NC(=O)c3cc4cc(C)cc(C)c4n3CC(=O)O)sc2CCC2CCCCC2)c(OC)cc1Cl |  | 12 µM (active) |
| COCCOC[C@H](CC1(C(=O)NC2CCC(C(=O)O)CC2)CCCC1)C(=O)Oc1ccc2c(c1)CCC2 (stereo not given in full) | inactive |  |
| COc1ccc2c(c1)c(CC(=O)O)c(C)n2C(=O)c1ccc(Cl)cc1 | inactive |  |
| CCCCCCCCCCC | inactive |  |
| Cc1c(C(=O)O)c(O)cc2c1C(=O)c1c(O)c([C@@H]3O[C@H](CO)[C@@H](O)[C@H](O)[C@H]3O)c(O)c(O)c1C2=O | inactive |  |
| CC1(C)NC(=O)NC1=O | inactive |  |
| CC(=O)Oc1ccccc1C(=O)O | inactive |  |
| CC(CO)OC(C)CO (stereo not given) (tested in a mixture with another compound) | inactive |  |
| CNC(=O)[C@H]1O[C@@H](n2cnc3c(NCc4cc(Cl)ccc4OCc4cc(C)no4)ncnc32)[C@H](O)[C@@H]1N | inactive |  |
| CC1=C(/C=C/C(C)=C/C=C/C(C)=C/CO)C(C)(C)CCC1 | inactive |  |
| CC(=O)C(C)=CC1C(C)=CCCC1(C)C (stereo not given) | inactive |  |
| Cc1ccc(C(C)C)c(O)c1 | inactive |  |
| OC[C@@H](O)[C@@H](O)[C@H](O)[C@H](O)CO | inactive |  |
| Cc1cccc([N+](=O)[O-])c1C | inactive |  |
| CCCCCCCCCCCC(=O)OC | inactive |  |
| CC(C)c1ccc(C(=O)N=C(N)N)cc1S(C)(=O)=O | inactive |  |
